# Assay results taken from PubChem BioAssay AID1259415 (National Center for Advancing Translational Sciences (NCATS), 2018).
# Out of some 410,000 compounds screened, about 18,000 (4.4%) were called active. Roughly 7% stayed inconclusive and do not appear here. The sample holds actives, similar compounds and a random draw of the others, so the mix is not that of the screen. No stated cut-off is given here; in the data, active means activity change below about -60%; inconclusive means no clear call, values can overlap the other calls; inactive means above about -39%.
# Assay: qHTS Assay for inhibitors of the human cytomegalovirus (HCMV)
# Details: HFF cells, HCMV-luciferase reporter, 72 h; at 57.5 µM; hits give low values
# Outline: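 Steps: HFFs plated, 16 h 37C; compounds added; HCMV-luciferase added to MOI 1 PFU/cell; 72 h 37C; OneGlo reagent, 5 min room temperature; luminescence read, normalized to controls.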
# On the % scale 0 is the no-effect control and ±100 the full control effect.
row,SMILES,"activity change, negative = inhibition"
1,Cn1c(=O)c2sccc2n2c(CCC(=O)NCc3ccccc3Cl)nnc12,9.44% (inactive)
2,COc1ccc(CCNc2ncnc3c2nnn3Cc2ccccc2)cc1,-95.1% (active)
3,CCCCOc1ccc(CNC(=O)c2ccc3c(c2)N(C)C(=O)C2CCCCN32)cc1 (configuration not stated),25.7% (inactive)
4,CCOc1ccc(-c2n[nH]c3c2C(c2ccccc2OC)N(c2ccc(Br)cc2)C3=O)cc1 (configuration not stated),21.3% (inactive)
5,Cc1cc(C)c(NC(=O)CSc2nc3nccnc3c(=O)n2CCc2c[nH]c3ccccc23)c(C)c1,-19.7% (inactive)
6,Cc1ccccc1CNC(=O)CSc1nnc(C)c2c(C)n(-c3ccccc3)nc12,-3% (inactive)
7,COc1ccc(-c2cc(NCc3ccc(F)cc3)n3cnnc3n2)cc1,-27.8% (inactive)
8,CC(=O)N1CCC(N(C(=O)Nc2ccc(Cl)cc2)C(C)C)CC1,-34.8% (inactive)
9,N#C/C(=C\c1cccc(F)c1)c1nc(-c2cc3c(ccc4ccccc43)oc2=O)cs1,1.4% (inactive)
10,COc1ccc(OC)c(NC(=O)CSC2=Nc3ccccc3C3=NC(CC(=O)NCCc4ccccc4)C(=O)N23)c1 (configuration not stated),3.26% (inactive)
11,CNC[C@H]1OCc2cnnn2CCCC(=O)N([C@H](C)CO)C[C@@H]1C,-9.25% (inactive)
12,CC(C)(C)c1ccc(Oc2ccc(N)cc2)cc1,-86.3% (active)
13,Cc1nnc(NCc2ccccc2)c2c1nnn2Cc1ccc(F)cc1,-5.95% (inactive)
14,CCOc1ccc(OCc2ccc(C(=O)N(C)c3ccccc3)o2)cc1,41.3% (inactive)
15,COc1cccc(C(=O)Nc2c3c(nn2-c2cccc(C)c2C)CS(=O)(=O)C3)c1OC,-4.86% (inactive)
16,O=C(Nc1cccc(C(=O)O)c1)/C(=C\c1ccccc1)NC(=O)c1ccc(Br)o1,23.2% (inactive)
17,CC(=O)c1ccc(N2CCN(C(=O)c3ccc4nc[nH]c4c3)CC2)cc1,-12% (inactive)
18,CC1CC(C)CN(C/C=C/c2ccccc2[N+](=O)[O-])C1 (configuration not stated),71.9% (inactive)
19,COc1ccc(-c2cn3nc(N4CCC(C(=O)Nc5cccc(C)c5C)CC4)sc3n2)cc1,0% (inactive)
20,Cc1ccc(OCC(=O)Nc2ccc(OCc3cc(=O)n4c(C)csc4n3)cc2)cc1C,18.3% (inactive)
21,COc1cc2c(C(=O)N(C)c3cc(Cl)ccc3OC)cn(C)c(=O)c2cc1OC,-37.5% (inactive)
22,COc1ccc(NC(=O)CC2COc3ccccc3O2)c(OC)c1 (configuration not stated),9.76% (inactive)

row,SMILES,"activity change, negative = inhibition"
1,COc1cc(OC)c2c(c1)OC(=O)CC2c1cc(OC)c(OC)c(OC)c1 (configuration not stated),-7.37% (inactive)
2,CC(=O)Nc1cccc(NC(=O)c2ccc3c(c2)CCN3S(C)(=O)=O)c1,40.6% (inactive)
3,C[C@@H]1CN([C@@H](C)CO)C(=O)c2cc(NC(=O)C3CC3)ccc2O[C@H]1CN(C)C,34.3% (inactive)
4,CCCc1ccc(-c2c(C)sc(NC(=O)c3ccnn3C)c2C#N)cc1,-97.3% (active)
5,COc1ccc(C(C)=O)cc1COc1ccc(Cl)c(C)c1,-1.3% (inactive)
6,CC(=O)c1cc(C#N)c(N2CCCCC2)nc1C,-92.4% (active)
7,COc1ccccc1Nc1c2c(nc3ccc(NC(=O)/C=C/c4cc(OC)c(OC)c(OC)c4)cc13)CCCC2,-98.3% (active)
8,O=C(CCc1ccccc1)NCc1ccc2c(c1)CCN2C(=O)c1ccccc1,-7.19% (inactive)
9,Cn1c(Cc2csc(N)n2)nnc1SC/C=C/c1ccccc1,-18.7% (inactive)
10,COc1ccc(S(=O)(=O)NCc2cccn2Cc2cccc(C)c2)cc1Cl,-8.25% (inactive)
11,CC(C)CNc1cccc2c1S(=O)(=O)N[C@H](CC(C)C)CO2,-24.9% (inactive)
12,COc1ccc(CN2CCc3nc(Nc4ccccc4)ncc3C2)c(OC)c1OC,-16.7% (inactive)
13,COc1cc(NC(=O)CSc2nc3nc(C)c(Cc4ccc(C)cc4)c(C)n3n2)cc(OC)c1OC,0% (inactive)
14,Cc1ccc(S(=O)(=O)N(CC(=O)NCc2ccco2)c2ccccc2C)cc1,-14.7% (inactive)
15,CCOC(=O)c1cc(OC(=O)c2ccccc2Cl)n(-c2ccccc2)n1,-20.3% (inactive)
16,O=C(c1ccc(Cl)cc1)n1nc(-c2cccnc2)nc1NCc1ccc(F)cc1,4.96% (inactive)
17,CN1CCC(CN)(N2CCN(c3ccccc3)CC2)CC1,-78.1% (active)
18,NS(=O)(=O)c1ccc2nc(NC(=O)COc3ccccc3)sc2c1,-8.44% (inactive)
19,O=C(OCC(O)C(O)COC(=O)c1ccccc1)c1ccccc1 (configuration not stated),4.04% (inactive)
20,COc1ccc(CC(=O)Nc2ccc(-c3nc4ccccc4s3)c(C)c2)cc1,52.5% (inactive)
21,Cc1ccc(S(=O)(=O)c2c(Nc3cccc(Cl)c3)sc(C(=O)c3ccc4c(c3)OCO4)c2N)cc1,9.79% (inactive)
22,CC1(C)C2CC=C(/C=N/NC(=O)c3ccc(Cl)cc3)C1C2 (configuration not stated),23.1% (inactive)

row,SMILES,"activity change, negative = inhibition"
1,COc1cccc(CCNC(=O)c2cccc(NC(=O)C3=C(C)OCCS3)c2)c1,-34.7% (inactive)
2,O=C1CSC2(C(=O)N(Cc3ccccc3)c3ccccc32)N1c1cccc(F)c1 (configuration not stated),-27.5% (inactive)
3,CCC(C)(C)c1ccc(Oc2ccc(NC(=O)COC(=O)C3=COCCO3)cc2)cc1,-70.9% (active)
4,Cc1ccc(OCc2n[nH]c(=S)n2-c2ccccc2)cc1,-60.4% (active)
5,O=C(CCc1nc(CN2CCN(S(=O)(=O)c3ccc(Br)cc3)CC2)no1)N1CCCCC1,20.2% (inactive)
6,CCOc1ccc(Nc2nc3c(S(=O)(=O)c4cccc(Cl)c4)nnn3c3ccsc23)cc1,16.8% (inactive)
7,Nc1cc(N2CCCCCC2)c2nonc2c1[N+](=O)[O-],-24.1% (inactive)
8,Cn1nnnc1SCC(=O)Nc1sccc1C(N)=O,3.24% (inactive)
9,Cc1ccc(CNS(=O)(=O)c2ccc(-c3cc(C(F)(F)F)on3)s2)cc1,87.2% (inactive)
10,COc1ccc(CCN2C(=O)c3oc4cc(C)cc(C)c4c(=O)c3C2c2ccccc2F)cc1OC (configuration not stated),-2.86% (inactive)
11,Cn1c(SCC(=O)Nc2cccc(O)c2)nnc1-c1ccc(S(=O)(=O)N2CCOCC2)cc1,-70.3% (active)
12,O=C(Cn1nnc(-c2ccccc2)n1)NC(=O)NC1CCCC1,11.9% (inactive)
13,CCN(CCCNC(=O)c1cc2c(=O)n(CC)c3ccccc3c2s1)Cc1ccccc1,-82.5% (active)
14,CCCCOC(=O)CCCc1ccc([N+](=O)[O-])cc1[N+](=O)[O-],-14.8% (inactive)
15,CCOC(=O)c1ccc(NC(=O)c2ncn(-c3ccccc3)n2)cc1,43.5% (inactive)
16,O=C(COC(=O)c1ccccc1F)Nc1cc(S(=O)(=O)N2CCOCC2)ccc1N1CCCC1,-28.5% (inactive)
17,CC(=O)Nc1ccc(C(=O)OCC(=O)Nc2ccc([N+](=O)[O-])cc2C(F)(F)F)cc1,-34.7% (inactive)
18,CCOC(=O)C1CCN(Cc2nnc(-c3cccc(Br)c3)o2)CC1,-20.4% (inactive)
19,CCOC(=O)C1C(C)C(C(C)(C)C)N(S(=O)(=O)c2ccc(C)cc2)C1c1ccccc1 (configuration not stated),-77.2% (active)
20,Cn1c(=O)nc2n(-c3ccc(Br)cc3)c3cccc(Cl)c3cc-2c1=O,-1.09% (inactive)
21,COc1cccc(-n2c(SCC(=O)NC3CCCCC3)nc3n[nH]c(C)c3c2=N)c1,28% (inactive)
22,O=C(CSc1oc(-c2ccco2)nc1S(=O)(=O)c1ccc(Cl)cc1)c1ccccc1,-0.0708% (inactive)

row,SMILES,"activity change, negative = inhibition"
1,CCCCCn1c(CCCNC(=O)c2ccccc2OC)nc2ccccc21,-34.7% (inactive)
2,CC(C)Nc1ncnc2c1ncn2[C@H]1CN(Cc2ccncc2)C[C@@H](CO)O1,23.6% (inactive)
3,Cc1ccc(Cl)cc1N1CCN(C(=O)c2cnc3c(-c4ccc(F)cc4)c(C)nn3c2C)CC1,7.36% (inactive)
4,O=C(C1COc2ccccc2O1)N(Cc1cccnc1)c1nc2c(F)cc(F)cc2s1 (configuration not stated),0% (inactive)
5,O=C(NCC(c1ccc2c(c1)OCO2)N1CCN(c2ccccc2)CC1)C(=O)Nc1ccccc1F (configuration not stated),9.73% (inactive)
6,COc1ccc(CN2CCCCC2C)cc1OC (configuration not stated),13.3% (inactive)
7,COc1ccc(NC(=O)C(CC(C)C)NS(=O)(=O)c2ccc3c(c2)CCN3C(C)=O)cc1OC (configuration not stated),-16% (inactive)
8,CCOc1ccc(-c2cc(C(=O)N/N=C/c3ccc(O)cc3)c3ccccc3n2)cc1,-83% (active)
9,CCc1ccc(Sc2cc(C(=O)NCCCOC(C)C)c3ccccc3n2)cc1,-34.7% (inactive)
10,CCN(C(=O)c1cc([N+](=O)[O-])ccc1NCc1cccnc1)c1ccccc1,-61.2% (active)
11,CCOC(=O)CSc1ncc(-c2cccc(Cl)c2)cn1,23.7% (inactive)
12,Oc1ccc(N2CCN(C(=S)NCc3ccccc3)CC2)cc1,-63.6% (active)
13,Fc1ccccc1N=C1Nc2cccc3cccc1c23,-68.6% (active)
14,CCN(CCCNC(=O)c1ccc(Sc2ccc(C)cc2)c(NC(C)=O)c1)c1cccc(C)c1,-13.8% (inactive)
15,O=[N+]([O-])c1ccc(NC(=S)N2CCN(c3ccccn3)CC2)cc1,-38.3% (inactive)
16,CC(Nc1ccc(-c2nc(-c3ccco3)no2)cc1[N+](=O)[O-])c1ccccc1 (configuration not stated),41.2% (inactive)
17,COc1ccc(C2c3c(oc4ccccc4c3=O)C(=O)N2Cc2ccc3c(c2)OCO3)cc1 (configuration not stated),-4.99% (inactive)
18,CC(CCc1ccccc1)NCC(O)c1cccc([N+](=O)[O-])c1 (configuration not stated),-22% (inactive)
19,CCOc1ccc2nc(N3CCC(C(=O)Nc4cc(C)ccc4C)CC3)sc2c1,20% (inactive)
20,Cc1ccc(CN(C(=O)COc2ccc(Cl)cc2C)C2CCS(=O)(=O)C2)o1 (configuration not stated),51.5% (inactive)
21,Cc1cc(C)c(NC(=O)Cn2c(SCC(=O)NCc3ccccc3)nc3ccccc32)c(C)c1,-0.705% (inactive)
